Reference: PubChem BioAssay (EPA / NIEHS)
Active and inactive are the calls of the source. Rule for the calls: active = hit-call score of the fitted dose curve at least 0.9, where 1 is the maximum; inactive = score below 0.9.

How the values were obtained:
Conditions in all cases: mRNA level, 48 h; actives raise or lower the signal
CYP4A11 (gene 1579) = assay: LTEA_HepaRG_CYP4A11: Life Technologies and Expression Analysis (LTEA) Assay for CYP4A11 using HepaRG (AID 2283486)
How it was run: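 Human hepatic HepaRG cultures receive duplicate 48 h exposures across a concentration-response series topping at 100 uM. Expression changes in CYP4A11 are measured by qRT-PCR relative to DMSO controls.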

[1] = read-out: Cytochrome P450 3A4 (Homo sapiens) (UniProt P08684); assay: LTEA_HepaRG_CYP3A4: Life Technologies and Expression Analysis (LTEA) Assay for CYP3A4 using HepaRG (AID 2283487)
How it was run: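 HepaRG, 48 h exposure, 8-pt CRC from 100 uM (half-log), 0.5% DMSO, duplicates; serum-free induction medium. Readout: CYP3A4 mRNA, qRT-PCR, ACTB/GAPDH/POLR2A normalization. Bidirectional fit vs DMSO.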

[2] = read-out: DNA damage-inducible transcript 3 (DDIT3), DDIT3 (gene 1649); assay: LTEA_HepaRG_DDIT3: Life Technologies and Expression Analysis (LTEA) Assay for DNA damage-inducible transcript 3 (DDIT3) using HepaRG (AID 2283488)
How it was run: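 Cells are human HepaRG liver cells treated for 48 h with eight half-log concentrations up to 100 uM in 0.5% DMSO. Transcript levels come from qRT-PCR normalized to three housekeeping genes, with activity fitted in both directions relative to vehicle.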

[3] = read-out: Pro-epidermal growth factor (Homo sapiens) (UniProt P01133); assay: LTEA_HepaRG_EGF: Life Technologies and Expression Analysis (LTEA) Assay for Epidermal growth factor (EGF) using HepaRG (AID 2283489)
How it was run: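 Concentration-response mRNA assay: HepaRG cells dosed 48 h (max 100 uM, 0.5% DMSO), EGF measured by qRT-PCR and normalized to ACTB/GAPDH/POLR2A.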

[4] = read-out: Early growth response protein 1 (EGR1) transcription factor, EGR1 (gene 1958); assay: LTEA_HepaRG_EGR1: Life Technologies and Expression Analysis (LTEA) Assay for Early growth response protein 1 (EGR1) transcription factor using HepaRG (AID 2283490)
How it was run: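 HepaRG, 48 h exposure, 8-pt half-log series from 100 uM, 0.5% DMSO vehicle; EGR1 transcript by TaqMan qRT-PCR (Fluidigm array), housekeeping-normalized; bidirectional fit relative to DMSO baseline.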

[5] = read-out: Ezrin (EZR), EZR (gene 7430); assay: LTEA_HepaRG_EZR: Life Technologies and Expression Analysis (LTEA) Assay for Ezrin (EZR) using HepaRG (AID 2283491)
How it was run: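 Read-out is EZR transcript level by qRT-PCR, normalized to three housekeeping genes and fitted bidirectionally against the DMSO control. Human HepaRG cells received test chemicals for 48 h at eight half-log concentrations up to 100 uM in 0.5% DMSO.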

CYP3A5 (gene 1577) = assay: LTEA_HepaRG_CYP3A5: Life Technologies and Expression Analysis (LTEA) Assay for CYP3A5 using HepaRG (AID 2283493)
How it was run: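 Human HepaRG hepatic cells receive 48 h chemical treatment at eight concentrations (half-log steps from 100 uM) in 0.5% DMSO. Expression of CYP3A5 is quantified by Fluidigm qRT-PCR and normalized to three reference genes.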

[6] = read-out: Fatty Acid-Binding Protein 1 (FABP1), FABP1 (gene 2168); assay: LTEA_HepaRG_FABP1: Life Technologies and Expression Analysis (LTEA) Assay for Fatty Acid-Binding Protein 1 (FABP1) using HepaRG (AID 2283494)
How it was run: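 qRT-PCR readout of FABP1 transcript (normalized to three housekeeping genes) after 48 h chemical exposure of HepaRG cells; eight concentrations, half-log steps, max 100 uM, 0.5% DMSO vehicle; gain or loss fitted relative to DMSO baseline.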

[7] = read-out: Cytochrome P450 4A22 (Homo sapiens) (UniProt Q5TCH4); assay: LTEA_HepaRG_CYP4A22: Life Technologies and Expression Analysis (LTEA) Assay for Cytochrome P450 4A22 (CYP4A22) using HepaRG (AID 2283495)
How it was run: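 Concentration-response (8 points, max 100 uM, 0.5% DMSO) in human HepaRG liver cells after 48 h exposure. CYP4A22 mRNA by TaqMan qRT-PCR with housekeeping-gene normalization.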

[8] = read-out: Cytochrome P450 3A7 (Homo sapiens) (UniProt P24462); assay: LTEA_HepaRG_CYP3A7: Life Technologies and Expression Analysis (LTEA) Assay for CYP3A7 using HepaRG (AID 2283492)
How it was run: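 qRT-PCR of CYP3A7 in HepaRG lysates after 48 h treatment; concentration-response (8 points, max 100 uM) analysed bidirectionally relative to 0.5% DMSO controls.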

Measured: AC50

Sequence of Cytochrome P450 3A4 (Homo sapiens) (P08684 whole entry, looked up): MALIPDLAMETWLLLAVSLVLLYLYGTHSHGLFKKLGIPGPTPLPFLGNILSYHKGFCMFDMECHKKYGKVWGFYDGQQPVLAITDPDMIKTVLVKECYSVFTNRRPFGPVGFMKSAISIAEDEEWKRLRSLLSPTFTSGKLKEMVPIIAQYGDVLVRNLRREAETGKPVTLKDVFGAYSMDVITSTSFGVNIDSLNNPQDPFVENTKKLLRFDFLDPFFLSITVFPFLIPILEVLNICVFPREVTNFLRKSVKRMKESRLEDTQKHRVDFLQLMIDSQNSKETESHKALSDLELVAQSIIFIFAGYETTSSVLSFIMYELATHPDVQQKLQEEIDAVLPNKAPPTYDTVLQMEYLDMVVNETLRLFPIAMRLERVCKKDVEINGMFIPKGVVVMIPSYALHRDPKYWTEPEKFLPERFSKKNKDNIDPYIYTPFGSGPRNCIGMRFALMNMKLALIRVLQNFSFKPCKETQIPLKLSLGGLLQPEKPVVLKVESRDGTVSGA
Sequence of Cytochrome P450 3A7 (Homo sapiens) (P24462 whole entry, looked up): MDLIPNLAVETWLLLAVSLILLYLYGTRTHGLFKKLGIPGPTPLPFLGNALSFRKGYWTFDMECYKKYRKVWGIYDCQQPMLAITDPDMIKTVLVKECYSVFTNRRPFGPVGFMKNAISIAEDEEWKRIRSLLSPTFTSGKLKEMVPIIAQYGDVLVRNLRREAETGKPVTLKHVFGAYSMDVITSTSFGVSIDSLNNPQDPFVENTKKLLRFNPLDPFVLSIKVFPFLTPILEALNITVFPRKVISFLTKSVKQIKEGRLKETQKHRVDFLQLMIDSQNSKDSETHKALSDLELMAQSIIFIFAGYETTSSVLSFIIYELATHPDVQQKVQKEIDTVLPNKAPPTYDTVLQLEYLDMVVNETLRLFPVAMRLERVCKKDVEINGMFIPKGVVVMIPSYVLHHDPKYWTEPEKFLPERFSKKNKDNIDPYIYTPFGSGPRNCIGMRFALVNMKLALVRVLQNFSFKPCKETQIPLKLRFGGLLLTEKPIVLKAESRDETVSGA

C[N+](C)(C)CC1CO1 (stereo not given)
not listed: [8]
inactive: all other assays above

Nc1ccc([N+](=O)[O-])cc1
inactive: all assays above

CN(C)c1ccccc1
inactive: all assays above

CCC12COCN1COC2
inactive: all assays above

CCCCCCCCCCCCCN1CC(C)OC(C)C1 (stereo not given)
inactive: all assays above

c1ccc(C2CO2)cc1 (stereo not given)
inactive: all assays above

Nc1cc(Cl)cc(C(=O)O)c1Cl
active: CYP4A11 (gene 1579) 50 µM
inactive: all other assays above

CCC(C)c1ccc(O)cc1 (stereo not given)
not listed: [8]
inactive: all other assays above

O=P(OCCCl)(OCCCl)OCCCl
inactive: all assays above

O=C1CCCO1
active: CYP4A11 (gene 1579) 0.0449 µM | CYP3A5 (gene 1577) 9.92 µM
inactive: all other assays above

C=CCc1ccc2c(c1)OCO2
not listed: [8]
inactive: all other assays above

Cn1cc(-c2ccccc2)c(=O)c(-c2cccc(C(F)(F)F)c2)c1
active: [1] 2.92 µM | [2] 89.8 µM | [8] 1.52 µM
inactive: all other assays above

Clc1ccc(Cl)c(Cl)c1
active: [2] 9.92 µM
not listed: [8]
inactive: all other assays above

Clc1ccccc1Cl
inactive: all assays above

CCOC(=O)[C@]1(c2ccccc2)Oc2ccccc2[C@@H]1N
inactive: [4] | [5] | CYP3A5 (gene 1577)
active: CYP4A11 (gene 1579) 79.7 µM | [1] 80 µM | [2] 76.8 µM | [3] 75.6 µM | [6] 90.1 µM | [7] 71.6 µM

OCCCBr
not listed: [8]
inactive: all other assays above

O=C(Nc1ccccc1)c1ccccc1I
active: [6] 21.7 µM
inactive: all other assays above

Oc1ccccc1Cl
inactive: all assays above

CCNS(=O)(=O)C(F)(F)C(F)(F)C(F)(F)C(F)(F)C(F)(F)C(F)(F)C(F)(F)C(F)(F)F
active: CYP4A11 (gene 1579) 12 µM | [4] 35.6 µM | [6] 59.3 µM
not listed: [7]
inactive: all other assays above

Brc1ccc(Oc2ccccc2)cc1
inactive: all assays above

OCCCl
inactive: all assays above

C1=Cc2cccc3cccc1c23
inactive: all assays above

CCCCOC(=O)c1ccccc1C(=O)OCc1ccccc1
not listed: [8]
inactive: all other assays above

CCCCCCCCn1sccc1=O
active: CYP4A11 (gene 1579) 91.1 µM | [1] 81.4 µM | [8] 89.1 µM | CYP3A5 (gene 1577) 83.1 µM | [7] 78.9 µM
inactive: [2] | [3] | [4] | [5] | [6]

CC(C)(C)OOC(=O)c1ccccc1
not listed: [8]
inactive: all other assays above

Nc1ccc(Oc2ccc(N)cc2)cc1
active: [6] 50 µM
not listed: [8]
inactive: all other assays above

Cc1cc(N=Nc2ccccc2C)ccc1N
inactive: [2] | [3] | [4] | [5]
active: CYP4A11 (gene 1579) 4.52 µM | [1] 2.94 µM | [8] 6.38 µM | CYP3A5 (gene 1577) 3.11 µM | [6] 5.03 µM | [7] 4.39 µM

CO[C@@H]1[C@H](OC(=O)NC(=O)CCl)CC[C@]2(CO2)[C@H]1[C@@]1(C)O[C@@H]1CC=C(C)C
active: [6] 1.96 µM
not listed: [5]
inactive: all other assays above

Cc1ccc(N=C=O)cc1N=C=O
inactive: [1] | [3] | [8] | CYP3A5 (gene 1577)
active: CYP4A11 (gene 1579) 20.8 µM | [2] 13.3 µM | [4] 50 µM | [6] 23 µM | [7] 50 µM

N#CC(Br)(Br)C(N)=O
not listed: [8]
inactive: all other assays above

[Cl-].[Cl-].[Hg+2]
not listed: [8]
inactive: all other assays above

CN(C)C(=O)Nc1ccc(Cl)cc1
not listed: [5]
inactive: all other assays above

CNC(=O)Oc1cccc2c1OC(C)(C)C2
active: [1] 6.81 µM | [6] 3.45 µM
not listed: [8]
inactive: all other assays above

c1ccc(NNc2ccccc2)cc1
not listed: [5]
inactive: all other assays above

CC(C)(O)c1cnn2c(-c3ccc(F)c(-c4c(F)cccc4C#N)c3)cnc2n1
active: CYP4A11 (gene 1579) 1.51 µM | [1] 0.263 µM | [6] 1.57 µM | [7] 1.71 µM
not listed: [8]
inactive: all other assays above

CC(C)COC(=O)c1ccccc1C(=O)OCC(C)C
not listed: [5]
inactive: all other assays above

Clc1ccc(C(c2ccc(Cl)cc2)C(Cl)Cl)cc1
inactive: [2] | [3] | [4] | [5]
active: CYP4A11 (gene 1579) 50 µM | [1] 10 µM | CYP3A5 (gene 1577) 29.7 µM | [6] 54.7 µM | [7] 22.4 µM

Cc1ccc(N)c(N)c1
active: [8] 35.9 µM | [6] 74.8 µM
not listed: [5]
inactive: all other assays above

COP(=S)(OC)SCN1C(=O)c2ccccc2C1=O
not listed: [5] | [6]
inactive: all other assays above

CCCCCOC(=O)c1ccccc1C(=O)OCCCCC
active: CYP4A11 (gene 1579) 50 µM | [7] 79.7 µM
not listed: [5]
inactive: all other assays above

O=Cc1ccco1
not listed: [8]
inactive: all other assays above

O=C(Oc1ccc(Br)cc1)N1CCN2CCC1CC2
active: CYP4A11 (gene 1579) 34.9 µM | [1] 33.3 µM | [6] 31.6 µM | [7] 40 µM
not listed: [5]
inactive: all other assays above

ClCCOCCCl
not listed: [8]
inactive: all other assays above

[As]#[In]
not listed: [5]
inactive: all other assays above

COc1cc(C=O)cc2c1[C@H](COC(N)=O)[C@]1(OC(C)=O)ON2C[C@H]2[C@@H]1N2C(C)=O
inactive: [1] | [3] | [8] | CYP3A5 (gene 1577)
active: CYP4A11 (gene 1579) 0.5 µM | [2] 15.8 µM | [4] 88.8 µM | [6] 0.701 µM | [7] 0.0669 µM

CCCCC(CC)COC(=O)c1ccc(C(=O)OCC(CC)CCCC)c(C(=O)OCC(CC)CCCC)c1 (stereo not given)
not listed: [5]
inactive: all other assays above

CN(C)[C@@H]1C(=O)C(C(N)=O)=C(O)[C@@]2(O)C(=O)C3=C(O)c4c(O)cccc4[C@@](C)(O)[C@H]3C[C@@H]12
not listed: [5]
inactive: all other assays above

OCCOCCO
not listed: [5] | [8]
inactive: all other assays above

CCOc1cccc(C2(N3CCN(c4ccccc4)CC3)CCC(C)CC2)c1 (stereo not given)
not listed: [8]
inactive: all other assays above

Cc1ccc(N)cc1
not listed: [8]
inactive: all other assays above

Cc1cccc(N)c1N
active: CYP4A11 (gene 1579) 86.1 µM | CYP3A5 (gene 1577) 11.1 µM | [6] 62.6 µM | [7] 50 µM
not listed: [5]
inactive: all other assays above

CC(C)(OOC(C)(C)c1ccccc1)c1ccccc1
active: [1] 23.9 µM | [8] 40.4 µM
not listed: [5]
inactive: all other assays above

CCCSC(=O)N(CCC)CCC
not listed: [5]
inactive: all other assays above

CC(O)CCO (stereo not given)
not listed: [5]
inactive: all other assays above

CCN(CC)CCO
not listed: [5]
inactive: all other assays above
